Test results reported in PubChem BioAssay (Tox21).
Records with an inconclusive call do not appear. Activity calls are given as the source filed them. Unless noted, calls follow the shape of the dose curve; as a rule, active = well fitted curve in the direction sought with a large enough effect in the repeat runs; inconclusive = weak or mixed curves; inactive = no such curve, though single readings can be large; an effect the other way counts as inactive or inconclusive.

How the values were obtained:
[1] = qHTS assay to identify aromatase inhibitors - cell viability counter screen (AID 743084);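 also: cells stimulated with testosterone during compound exposure; nearly all actives have a fitted effect of over 55% in size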
[2] = qHTS assay to identify small molecule that activate the aryl hydrocarbon receptor (AhR) signaling pathway - cell viability counter screen (AID 743086);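 also: HepG2 liver cells carrying the AhR DRE luciferase reporter; series mostly up to about 70 µM; nearly all actives have a fitted effect of over 45% in size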
In short: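 Cytotoxicity counter screen: CellTiter-Fluor signal (30 min, 37 C) in 4000 HepG2 cells/well carrying the DRE-luciferase reporter, following 24 h compound exposure at 37 C.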

[3] = biological target: Peroxisome proliferator-activated receptor gamma (Homo sapiens) (UniProt P37231); assay: qHTS assay to identify small molecule agonists of the peroxisome proliferator-activated receptor gamma (PPARg) signaling pathway (AID 743094; active = well fitted activation curve with a large enough effect in the signal ratio in the repeat runs, not every such curve was filed as active; the % refers to the signal ratio)
Chain of Peroxisome proliferator-activated receptor gamma (Homo sapiens) (P37231 whole entry, looked up): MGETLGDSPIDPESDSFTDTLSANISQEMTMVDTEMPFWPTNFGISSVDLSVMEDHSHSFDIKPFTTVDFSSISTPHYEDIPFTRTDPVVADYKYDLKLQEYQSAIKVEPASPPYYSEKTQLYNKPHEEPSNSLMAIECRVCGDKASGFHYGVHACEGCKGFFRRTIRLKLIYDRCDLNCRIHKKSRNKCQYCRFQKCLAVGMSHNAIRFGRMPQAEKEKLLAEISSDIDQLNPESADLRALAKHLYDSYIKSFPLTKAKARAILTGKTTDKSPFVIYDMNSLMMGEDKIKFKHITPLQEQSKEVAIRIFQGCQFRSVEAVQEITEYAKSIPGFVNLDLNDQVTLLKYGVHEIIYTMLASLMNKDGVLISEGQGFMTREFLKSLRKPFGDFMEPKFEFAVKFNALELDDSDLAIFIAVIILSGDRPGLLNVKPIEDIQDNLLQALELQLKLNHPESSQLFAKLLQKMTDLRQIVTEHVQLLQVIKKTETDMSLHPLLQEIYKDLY
In short: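 Stably transfected HEK293H cells (GeneBLAzer PPARg UAS-bla) were incubated with test substances for 17 h at 37C after a 5 h pre-incubation; beta-lactamase activity was then detected by FRET substrate fluorescence.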

[4] = biological target: Peroxisome proliferator-activated receptor gamma (Homo sapiens) (UniProt P37231); assay: qHTS assay to identify small molecule antagonists of the peroxisome proliferator-activated receptor gamma (PPARg) signaling pathway (AID 743191; calls by dose curve; also: series mostly up to about 63 µM; nearly all actives have a fitted effect of over 30% in size)
In short: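 Beta-lactamase reporter under UAS control in HEK293H PPARg-bla cells; compound treatment 17 h at 37C. Read-out: fluorescence intensity after 1 h room-temperature incubation with LiveBLAzer B/G FRET substrate.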

[5] = qHTS assay to identify small molecule antagonists of the peroxisome proliferator-activated receptor gamma (PPARg) signaling pathway - cell viability counter screen (AID 743194); also: nearly all actives have a fitted effect of over 55% in size
In short: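 Viability was measured as CellTiter-Glo luminescence in GeneBLAzer PPARg UAS-bla HEK293H cells. These cells had been exposed 17 h at 37 C to compounds together with rosiglitazone at 50 nM final, with the beta-lactamase readout taken in the same wells.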

[6] = qHTS assay for small molecule agonists of the antioxidant response element (ARE) signaling pathway (AID 743202; active = well fitted activation curve with a large enough effect in the signal ratio in the repeat runs, not every such curve was filed as active; the % refers to the signal ratio)
In short: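 An ARE-responsive beta-lactamase gene stably integrated in HepG2 cells serves as reporter. After 5 h plating and 16 h compound incubation at 37 C, fluorescence of the B/G FRET substrate was measured.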

[7] = qHTS assay for small molecule agonists of the antioxidant response element (ARE) signaling pathway - cell viability counter screen (AID 743203; calls by dose curve; also: nearly all actives have a fitted effect of over 55% in size)
In short: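 Cells (ARE-bla HepG2, 2,000/well) receive DMSO-dissolved compounds after a 5 hrs rest. Plates incubate 16 hrs at 37C/5% CO2. CellTiter-Glo luminescence is then recorded after 30 min at room temperature.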

[8] = qHTS assay for small molecule activators of the heat shock response signaling pathway - cell viability counter screen (AID 743209); also: nearly all actives have a fitted effect of over 50% in size
In short: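 Quantitative HTS format, Tox21 10K library. HeLa cells carrying an HSE-driven beta-lactamase reporter were treated 5 h at 37 C, then assessed for viability by CellTiter-Glo luminescence.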

[9] = qHTS assay for small molecule activators of the heat shock response signaling pathway (AID 743210; active = well fitted activation curve with a large enough effect in the signal ratio in the repeat runs, with a control signal flat, not every such curve was filed as active; the % refers to the signal ratio;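 also: HeLa cells with beta-lactamase reporter driven by heat shock elements; series mostly up to about 63 µM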)
In short: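 In HSE-bla HeLa cells, 5 h compound incubation (37 C) precedes addition of LiveBLAzer B/G substrate; after 2.5 h at room temperature, fluorescence intensity indicates reporter induction.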

[10] = qHTS assay to identify small molecule agonists of the peroxisome proliferator-activated receptor delta (PPARd) signaling pathway - cell viability counter screen (AID 743211); also: nearly all actives have a fitted effect of over 55% in size
In short: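 HEK293H PPARd-bla, 3000 cells/well; 5 h preincubation 37C/5% CO2; cpd in DMSO, 17 h 37C; B/G FRET substrate 2 h RT; CellTiter-Glo 30 min RT, luminescence.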

[11] = biological target: Peroxisome proliferator-activated receptor delta (Homo sapiens) (UniProt Q03181); assay: qHTS assay to identify small molecule agonists of the peroxisome proliferator-activated receptor delta (PPARd) signaling pathway (AID 743212; calls by dose curve)
Chain of Peroxisome proliferator-activated receptor delta (Homo sapiens) (Q03181 whole entry, looked up): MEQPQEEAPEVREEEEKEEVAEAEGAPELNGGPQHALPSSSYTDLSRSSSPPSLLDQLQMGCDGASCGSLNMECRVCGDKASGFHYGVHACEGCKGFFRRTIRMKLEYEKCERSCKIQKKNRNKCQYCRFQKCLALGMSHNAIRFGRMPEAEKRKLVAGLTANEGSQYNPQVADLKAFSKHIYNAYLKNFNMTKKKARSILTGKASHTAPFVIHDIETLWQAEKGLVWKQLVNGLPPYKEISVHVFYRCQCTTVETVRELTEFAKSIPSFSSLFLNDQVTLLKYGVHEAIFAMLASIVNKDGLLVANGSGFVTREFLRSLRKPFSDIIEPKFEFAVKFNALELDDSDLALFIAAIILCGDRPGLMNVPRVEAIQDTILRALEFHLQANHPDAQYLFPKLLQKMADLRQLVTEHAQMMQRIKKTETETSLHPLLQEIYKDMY
In short: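 HEK293H UAS-bla reporter cells, human PPARd system; compounds delivered in DMSO after 5 h plating, then at 37 C. Beta-lactamase FRET read, 2 h RT substrate step.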

[12] = biological target: Peroxisome proliferator-activated receptor delta (Homo sapiens) (UniProt Q03181); assay: qHTS assay to identify small molecule antagonists of the peroxisome proliferator-activated receptor delta (PPARd) signaling pathway (AID 743215; active = well fitted inhibition curve with a large enough effect in the signal ratio in the repeat runs, not every such curve was filed as active; the % refers to the signal ratio;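 also: cells stimulated with agonist L165041 at 300 nM final during compound exposure; series mostly up to about 62 µM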)
In short: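 Antagonist-mode beta-lactamase reporter screen: HEK293H cells with UAS-bla under PPARd control, stimulated by 300 nM L165041 (final) alongside test compound for 17 h at 37 C, then FRET fluorescence after 2 h substrate incubation.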

[13] = biological target: Bile acid receptor (Homo sapiens) (UniProt Q96RI1); assay: qHTS assay to identify small molecule antagonists of the farnesoid-X-receptor (FXR) signaling pathway (AID 743217; active = well fitted inhibition curve with a large enough effect in the signal ratio in the repeat runs, not every such curve was filed as active; the % refers to the signal ratio)
Chain of Bile acid receptor (Homo sapiens) (Q96RI1 whole entry, looked up): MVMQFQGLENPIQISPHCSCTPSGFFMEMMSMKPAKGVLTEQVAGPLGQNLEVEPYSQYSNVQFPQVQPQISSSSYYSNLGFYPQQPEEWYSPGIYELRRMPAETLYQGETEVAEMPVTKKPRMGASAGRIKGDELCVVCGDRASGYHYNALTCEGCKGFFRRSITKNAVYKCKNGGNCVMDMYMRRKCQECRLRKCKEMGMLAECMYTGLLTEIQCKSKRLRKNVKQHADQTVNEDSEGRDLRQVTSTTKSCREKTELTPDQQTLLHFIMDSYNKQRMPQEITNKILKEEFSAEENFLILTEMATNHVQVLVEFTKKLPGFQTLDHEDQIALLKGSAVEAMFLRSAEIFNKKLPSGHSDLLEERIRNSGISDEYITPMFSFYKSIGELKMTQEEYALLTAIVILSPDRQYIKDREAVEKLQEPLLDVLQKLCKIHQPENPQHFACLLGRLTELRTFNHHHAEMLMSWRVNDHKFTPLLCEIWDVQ
In short: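 Beta-lactamase reporter under UAS control in HEK 293T cells; compound exposure 16 h at 37 °C in the presence of chenodeoxycholic acid (50 uM final); signal from B/G FRET substrate after 2 h at room temperature.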

[14] = qHTS assay to identify small molecule agonists of the farnesoid-X-receptor (FXR) signaling pathway - cell viability counter screen (AID 743218); also: nearly all actives have a fitted effect of over 45% in size
In short: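 In GeneBLAzer FXR-UAS-bla HEK 293T cells, compounds act for 16 h at 37 C. Cell viability is then scored in the reporter wells by CellTiter-Glo, 30 min at RT, luminescence.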

[15] = biological target: Bile acid receptor (Homo sapiens) (UniProt Q96RI1); assay: qHTS assay to identify small molecule agonists of the farnesoid-X-receptor (FXR) signaling pathway (AID 743220; active = well fitted activation curve with a large enough effect in the signal ratio in the repeat runs, not every such curve was filed as active; the % refers to the signal ratio)
In short: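 Beta-lactamase reporter under UAS control in GeneBLAzer FXR HEK 293T cells (5000/well) measured with LiveBLAzer FRET substrate after 2 h at room temperature. Compound exposure lasted 16 h at 37C.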

[16] = qHTS assay to identify small molecule antagonists of the farnesoid-X-receptor (FXR) signaling pathway - cell viability counter screen (AID 743221; active = well fitted cell-killing curve with a large enough effect in the repeat runs, not every such curve was filed as active; also: nearly all actives have a fitted effect of over 50% in size)
In short: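 Luminescence from CellTiter-Glo measures cytotoxicity in GeneBLAzer FXR-UAS-bla HEK 293T cells. Cells were exposed to compounds with 50 uM chenodeoxycholic acid (final) for 16 h at 37 C, in wells also used for the reporter readout.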

[17] = biological target: Vitamin D3 receptor (Homo sapiens) (UniProt P11473); assay: qHTS assay to identify small molecule antagonists of the vitamin D receptor (VDR) signaling pathway (AID 743223; active = well fitted inhibition curve with a large enough effect in the signal ratio in the repeat runs, not every such curve was filed as active; the % refers to the signal ratio)
Chain of Vitamin D3 receptor (Homo sapiens) (P11473 whole entry, looked up): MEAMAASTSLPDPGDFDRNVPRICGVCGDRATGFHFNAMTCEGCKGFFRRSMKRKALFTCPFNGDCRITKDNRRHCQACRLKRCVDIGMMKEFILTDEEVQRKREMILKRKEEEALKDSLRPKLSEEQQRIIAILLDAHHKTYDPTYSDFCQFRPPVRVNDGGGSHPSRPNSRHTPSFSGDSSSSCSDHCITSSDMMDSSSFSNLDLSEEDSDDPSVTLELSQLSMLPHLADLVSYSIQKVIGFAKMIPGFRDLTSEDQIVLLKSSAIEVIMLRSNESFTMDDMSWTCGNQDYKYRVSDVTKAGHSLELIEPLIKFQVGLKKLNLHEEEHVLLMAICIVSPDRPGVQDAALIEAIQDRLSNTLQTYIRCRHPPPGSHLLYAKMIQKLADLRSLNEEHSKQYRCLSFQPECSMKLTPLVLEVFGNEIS
In short: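 Antagonist mode uses 1alpha,25-dihydroxyvitamin D3 at 3 nM final as stimulus. VDR-bla cells receive compounds in DMSO, incubate 16 h at 37C, then a beta-lactamase FRET substrate for 2 h at room temperature before fluorescence measurement.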

[18] = qHTS assay to identify small molecule antagonists of the peroxisome proliferator-activated receptor delta (PPARd) signaling pathway - cell viability counter screen (AID 743213); also: nearly all actives have a fitted effect of over 50% in size
In short: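 CellTiter-Glo was added to PPARd-bla HEK293H wells following 17 h compound treatment in the presence of 300 nM L165041. Luminescence was recorded after 30 min at room temperature.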

[19] = biological target: Vitamin D3 receptor (Homo sapiens) (UniProt P11473); assay: qHTS assay to identify small molecule agonists of the vitamin D receptor (VDR) signaling pathway (AID 743222; calls by dose curve)
In short: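 Agonist activity measured in VDR-bla reporter cells. Exposure 16 h, 37C, 5% CO2; detection by B/G FRET substrate, 2 h RT.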

Measured: Potency

C=CCSCC1Nc2cc(Cl)c(S(N)(=O)=O)cc2S(=O)(=O)N1 (stereo not given)
inactive: [1] | [2] | [3] | [4] | [5] | [6] | [7] | [8] | [9] | [10] | [11] | [12] | [13] | [14] | [15] | [16] | [17]

C#CC(C)(O)CC(C)C (stereo not given)
inactive: [1] | [2] | [3] | [4] | [5] | [6] | [7] | [8] | [9] | [10] | [11] | [12] | [14] | [16] | [17]

C#CC(O)C(CC)CCCC (stereo not given)
inactive: [1] | [2] | [3] | [4] | [5] | [6] | [7] | [8] | [9] | [10] | [18] | [14] | [16]

CCCCCCCCCCCCCCCCCCOCC(O)CO (stereo not given)
inactive: [1] | [2] | [3] | [5] | [7] | [8] | [9] | [10] | [11] | [18] | [12] | [14] | [16] | [17]

C=C(C)C(=O)NCCCN(C)C
inactive: [1] | [2] | [3] | [4] | [5] | [6] | [7] | [8] | [9] | [10] | [11] | [18] | [14] | [16] | [17]

COc1cc(C)cc(O)c1
inactive: [1] | [2] | [3] | [7] | [8] | [9] | [10] | [11] | [18] | [12] | [14] | [16]

Oc1ccc2c(c1)OC[C@@H](N1CCC(O)(c3ccc(F)cc3)CC1)[C@H]2O
inactive: [1] | [2] | [3] | [4] | [5] | [7] | [8] | [9] | [10] | [11] | [12] | [14] | [16] | [19]

NC(=O)Nc1nc2ccccc2[nH]1
inactive: [1] | [2] | [3] | [4] | [5] | [7] | [8] | [10] | [11] | [18] | [12] | [13] | [14] | [15] | [16] | [19] | [17]

Nc1nc2c(ncn2CCC(CO)CO)c(=O)[nH]1
inactive: [1] | [2] | [3] | [4] | [5] | [6] | [7] | [8] | [9] | [10] | [11] | [18] | [13] | [14] | [15] | [16] | [19]

CCCCCC[C@@H](CCC)C(=O)O
inactive: [1] | [2] | [3] | [5] | [6] | [7] | [8] | [9] | [10] | [18] | [14] | [16] | [19] | [17]

C=CCOCC(O)CS(=O)(=O)O (stereo not given)
inactive: [1] | [2] | [3] | [5] | [6] | [7] | [8] | [9] | [10] | [11] | [18] | [12] | [14] | [16] | [19]

COc1cc(O)cc(O)c1
inactive: [1] | [2] | [3] | [4] | [5] | [7] | [8] | [10] | [11] | [18] | [12] | [13] | [14] | [15] | [16] | [19] | [17]

CSc1nc(NC2CC2)nc(NC(C)(C)C)n1
inactive: [1] | [2] | [3] | [4] | [5] | [7] | [8] | [10] | [11] | [18] | [12] | [14] | [16]

CCCOc1ccccc1-c1nc2n[nH]nc2c(=O)[nH]1
inactive: [1] | [3] | [5] | [6] | [7] | [8] | [9] | [10] | [12] | [15] | [16]

CC1(C)OC(=O)Nc2ccc(Br)cc21
inactive: [5] | [6] | [7] | [9] | [10] | [11] | [18] | [12] | [14] | [15] | [16] | [19] | [17]

Nc1ncnc2c1ncn2Cc1c(F)cccc1Cl
inactive: [4] | [5] | [7] | [8] | [9] | [10] | [11] | [14] | [16] | [17]

Cc1c(C)n(CCN(C)C)c2ccc(C(=O)OCCN(C)C)cc12
inactive: [1] | [3] | [4] | [5] | [7] | [8] | [9] | [10] | [11] | [12] | [13] | [14] | [16] | [19] | [17]

CCCCC=O
inactive: [2] | [5] | [6] | [7] | [8] | [9] | [10] | [18] | [14] | [15] | [16] | [19] | [17]

CCN1CCCC(OC(=O)C(c2ccccc2)c2ccccc2)C1 (stereo not given)
inactive: [2] | [3] | [4] | [5] | [6] | [7] | [8] | [9] | [10] | [11] | [18] | [12] | [14] | [15] | [16]
